# Data taken from PubChem BioAssay (EPA / NIEHS).
# Some compounds were tested as several samples or in several runs, with calls that do not always agree. Active and inactive are the calls of the source. How the source made its calls: active means hit-call score of the fitted dose curve at least 0.9, where 1 is the maximum; inactive means score below 0.9.
# Assays:
# Settings in all cases: mRNA level, 48 h; actives raise or lower the signal
# [1] = read-out: succinate dehydrogenase complex iron sulfur subunit B (SDHB), SDHB (gene 6390); experiment: LTEA_HepaRG_SDHB: Life Technologies and Expression Analysis (LTEA) Assay for succinate dehydrogenase complex iron sulfur subunit B (SDHB) using HepaRG (AID 2283528)
# Procedure, shortened: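 HepaRG cells (~100,000/well, plated 48 h) exposed in duplicate for 48 h in serum-free induction medium to 8-point half-log series from 100 uM in 0.5% DMSO; mRNA by qRT-PCR normalised to ACTB, GAPDH, POLR2A; bidirectional fit versus DMSO.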
# [2] = read-out: Signal transducer and activator of transcription 3 (Homo sapiens) (UniProt P40763); experiment: LTEA_HepaRG_STAT3: Life Technologies and Expression Analysis (LTEA) Assay for Signal transducer and activator of transcription (STAT3) using HepaRG (AID 2283529)
# Procedure, shortened: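 Differentiated human HepaRG cells in serum-free induction medium were exposed in duplicate for 48 h to eight half-log concentrations up to 100 uM in 0.5% DMSO. STAT3 mRNA was quantified by TaqMan qRT-PCR, normalized to ACTB, GAPDH and POLR2A, and fitted bidirectionally against DMSO.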
# [3] = read-out: sulfotransferase 2A1 (SULT2A1), SULT2A1 (gene 6822); experiment: LTEA_HepaRG_SULT2A1: Life Technologies and Expression Analysis (LTEA) Assay for sulfotransferase 2A1 (SULT2A1) using HepaRG (AID 2283531)
# Procedure, shortened: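 Expression change of SULT2A1, by qRT-PCR with three housekeeping-gene normalization, was scored bidirectionally versus DMSO. Cells: differentiated HepaRG, dosed in duplicate for 48 h across 8 points, highest 100 µM, half-log dilution, 0.5% DMSO.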
# [4] = read-out: Transforming Growth Factor (TGFA), TGFA (gene 7039); experiment: LTEA_HepaRG_TGFA: Life Technologies and Expression Analysis (LTEA) Assay for Transforming Growth Factor (TGFA) using HepaRG (AID 2283532)
# Procedure, shortened: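 Differentiated human HepaRG cells, plated 48 h then switched to serum-free induction medium, were exposed in duplicate for 48 h to 8-point half-log series from 100 uM in 0.5% DMSO. TGFA mRNA measured by qRT-PCR, normalized to ACTB/GAPDH/POLR2A, bidirectional fit versus DMSO.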
# [5] = read-out: Transforming Growth Factor (TGFB1), TGFB1 (gene 7040); experiment: LTEA_HepaRG_TGFB1: Life Technologies and Expression Analysis (LTEA) Assay for Transforming Growth Factor (TGFB1) Transporter using HepaRG (AID 2283533)
# Procedure, shortened: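 TGFB1 transcript measured by qRT-PCR with normalisation to three housekeeping genes (ACTB, GAPDH, POLR2A); human HepaRG line treated in duplicate for 48 hr with an 8-point series topping at 100 uM, 0.5% DMSO vehicle, bidirectionally fitted.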
# TIMP1, TIMP1 (gene 7076) = experiment: LTEA_HepaRG_TIMP1: Life Technologies and Expression Analysis (LTEA) Assay for TIMP1 using HepaRG (AID 2283534);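 on outcome: TaqMan qRT-PCR signal normalized to ACTB GAPDH and POLR2A housekeeping genes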
# Procedure, shortened: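 Bidirectional change in TIMP1 transcript versus 0.5% DMSO, measured by TaqMan qRT-PCR with three housekeeping genes for normalization. HepaRG human liver cells dosed 48 h in duplicate, top concentration 100 uM with half-log dilutions.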
# [6] = read-out: Tumor necrosis factor receptor 1 (TNFRSF1A), TNFRSF1A (gene 7132); experiment: LTEA_HepaRG_TNFRSF1A: Life Technologies and Expression Analysis (LTEA) Assay for Tumor necrosis factor receptor 1 (TNFRSF1A) using HepaRG (AID 2283535)
# Procedure, shortened: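 mRNA measured by qRT-PCR (TaqMan, Fluidigm arrays) against ACTB/GAPDH/POLR2A housekeepers after 48 h chemical exposure of HepaRG cells. Top concentration 100 uM, half-log 8-point series, duplicates; vehicle 0.5% DMSO, both fit directions.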
# [7] = read-out: Thyroid Hormone Responsive (THRSP), THRSP (gene 7069); experiment: LTEA_HepaRG_THRSP: Life Technologies and Expression Analysis (LTEA) Assay for Thyroid Hormone Responsive (THRSP) using HepaRG (AID 2283536)
# Procedure, shortened: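 Differentiated human HepaRG cells were exposed in duplicate for 48 h in serum-free induction medium to eight concentrations (top 100 uM, half-log steps, 0.5% DMSO). Expression was quantified by TaqMan qRT-PCR, normalized to ACTB, GAPDH and POLR2A, with bidirectional fitting against DMSO.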
# [8] = read-out: Cellular tumor antigen p53 (Homo sapiens) (UniProt P04637); experiment: LTEA_HepaRG_TP53: Life Technologies and Expression Analysis (LTEA) Assay for Tumor Protein P53 (TP53) using HepaRG (AID 2283537)
# Procedure, shortened: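 Differentiated HepaRG cells in serum-free induction medium exposed 48 h in duplicate to 8 half-log concentrations, top 100 uM, 0.5% DMSO. TP53 mRNA by TaqMan qRT-PCR (Fluidigm), normalized to ACTB, GAPDH, POLR2A; fitted bidirectionally versus DMSO.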
# [9] = read-out: UDP glucuronosyltransferase (UGT1A6), UGT1A6 (gene 54578); experiment: LTEA_HepaRG_UGT1A6: Life Technologies and Expression Analysis (LTEA) Assay for UDP glucuronosyltransferase (UGT1A6) using HepaRG (AID 2283539)
# Procedure, shortened: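 Expression was quantified by TaqMan qRT-PCR on Fluidigm arrays with ACTB/GAPDH/POLR2A normalization and bidirectional fitting against 0.5% DMSO. HepaRG cells (~100,000/well) were treated in duplicate for 48 h at eight half-log concentrations up to 100 uM in serum-free induction medium.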
# Cellular tumor antigen p53 (Homo sapiens), sequence (P04637 whole entry, looked up): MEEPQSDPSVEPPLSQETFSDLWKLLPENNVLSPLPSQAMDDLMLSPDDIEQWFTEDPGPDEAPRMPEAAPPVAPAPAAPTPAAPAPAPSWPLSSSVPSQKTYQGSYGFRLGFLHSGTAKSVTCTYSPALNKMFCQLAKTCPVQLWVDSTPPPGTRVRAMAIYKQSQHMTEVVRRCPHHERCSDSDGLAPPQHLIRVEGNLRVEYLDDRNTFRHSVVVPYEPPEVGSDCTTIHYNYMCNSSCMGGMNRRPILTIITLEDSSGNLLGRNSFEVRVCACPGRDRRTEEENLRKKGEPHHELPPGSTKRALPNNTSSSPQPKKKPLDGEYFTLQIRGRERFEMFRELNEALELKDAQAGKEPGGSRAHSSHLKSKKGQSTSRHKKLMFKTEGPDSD
# Signal transducer and activator of transcription 3 (Homo sapiens), sequence (P40763 whole entry, looked up): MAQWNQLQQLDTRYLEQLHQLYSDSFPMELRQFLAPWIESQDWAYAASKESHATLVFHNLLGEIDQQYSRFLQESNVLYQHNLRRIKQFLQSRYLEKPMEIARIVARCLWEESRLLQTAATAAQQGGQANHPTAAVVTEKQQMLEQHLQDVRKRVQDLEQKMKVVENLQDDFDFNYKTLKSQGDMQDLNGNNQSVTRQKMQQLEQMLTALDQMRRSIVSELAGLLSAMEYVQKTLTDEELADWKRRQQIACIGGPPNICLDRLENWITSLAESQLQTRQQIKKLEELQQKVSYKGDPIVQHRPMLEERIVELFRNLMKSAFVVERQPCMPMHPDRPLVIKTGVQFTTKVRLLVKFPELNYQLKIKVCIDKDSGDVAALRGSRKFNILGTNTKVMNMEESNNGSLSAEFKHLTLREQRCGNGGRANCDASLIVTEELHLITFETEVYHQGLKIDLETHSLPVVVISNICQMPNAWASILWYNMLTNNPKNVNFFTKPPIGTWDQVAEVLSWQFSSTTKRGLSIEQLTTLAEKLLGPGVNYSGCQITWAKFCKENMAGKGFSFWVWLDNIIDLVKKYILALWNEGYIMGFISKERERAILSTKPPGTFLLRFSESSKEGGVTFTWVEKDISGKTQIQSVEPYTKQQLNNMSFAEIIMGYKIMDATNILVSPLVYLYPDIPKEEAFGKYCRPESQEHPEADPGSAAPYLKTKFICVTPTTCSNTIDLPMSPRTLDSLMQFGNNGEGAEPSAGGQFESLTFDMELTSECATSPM
Compound,outcome [1],outcome [2],outcome [3],outcome [4],outcome [5],"outcome (TIMP1, TIMP1 (gene 7076))",outcome [6],outcome [7],outcome [8],outcome [9],AC50 [7],AC50 [1],AC50 [2],AC50 [3],AC50 [5],"AC50 (TIMP1, TIMP1 (gene 7076))",AC50 [8],AC50 [9],AC50 [4],AC50 [6]
CCOP(=S)(OCC)Oc1nc(Cl)c(Cl)cc1Cl,inactive,inactive,inactive,inactive,inactive,inactive,inactive,inactive,inactive,inactive,–,–,–,–,–,–,–,–,–,–
O=c1[nH]c(=O)[nH]c(=O)[nH]1,inactive,inactive,inactive,inactive,inactive,inactive,inactive,inactive,inactive,inactive,–,–,–,–,–,–,–,–,–,–
CC(C)(C)CC(C)(C)c1ccc(O)cc1,inactive,inactive,inactive,inactive,inactive,inactive,inactive,inactive,inactive,inactive,–,–,–,–,–,–,–,–,–,–
COc1cc(-c2ccc(N)c(OC)c2)ccc1N,inactive,inactive,inactive,inactive,inactive,inactive,inactive,inactive,inactive,inactive,42.9 µM (active),–,–,–,–,–,–,–,–,–
CC(C)(C)c1cc(O)ccc1O,inactive,inactive,inactive,inactive,inactive,inactive,inactive,inactive,inactive,inactive,–,–,–,–,–,–,–,–,–,–
Cn1sc(Cl)cc1=O,inactive,inactive,inactive,inactive,inactive,inactive,inactive,inactive,inactive,inactive,–,–,–,–,–,–,–,–,–,–
CC(C)(OO)c1ccccc1,inactive,inactive,inactive,inactive,inactive,inactive,inactive,inactive,inactive,inactive,–,–,–,–,–,–,–,–,–,–
O=C1C2(Cl)C3(Cl)C4(Cl)C(Cl)(Cl)C5(Cl)C3(Cl)C1(Cl)C5(Cl)C24Cl (stereo not given),–,–,–,inactive,–,–,inactive,–,–,–,9.2 µM (active),91.6 µM (active),93.1 µM (active),93.5 µM (active),92.5 µM (active),93.4 µM (active),22.6 µM (active),94.7 µM (active),–,–
CCCCCCCCc1ccc(O)cc1,inactive,inactive,inactive,inactive,inactive,inactive,inactive,inactive,–,inactive,–,–,–,–,–,–,0.418 µM (active),–,–,–
CCN1CCC2(CC1)COc1cc3c(cc12)N(C(=O)c1ccc(-c2ccc(-c4nnc(C)o4)cc2C)cc1)CC3,–,–,–,–,–,inactive,–,–,–,–,46.8 µM (active),24.8 µM (active),13.7 µM (active),75.3 µM (active),29 µM (active),–,46.8 µM (active),15.4 µM (active),83.8 µM (active),21.6 µM (active)
CN(C)N=O,inactive,inactive,inactive,inactive,inactive,inactive,inactive,inactive,inactive,inactive,–,–,–,–,–,–,–,–,–,–
CC(=O)[O][Hg][c]1ccccc1,–,–,–,–,–,–,–,–,–,–,2.11 µM (active),26.2 µM (active),17 µM (active),17.6 µM (active),23 µM (active),83.7 µM (active),0.193 µM (active),18.4 µM (active),23 µM (active),27.6 µM (active)
CC12CC1(C)C(=O)N(c1cc(Cl)cc(Cl)c1)C2=O (stereo not given),inactive,inactive,–,inactive,inactive,inactive,inactive,inactive,inactive,inactive,–,–,–,–,–,–,–,–,–,–
CCOP(=S)(OCC)SCSP(=S)(OCC)OCC,inactive,inactive,inactive,inactive,inactive,inactive,–,–,–,inactive,50 µM (active),–,–,–,–,–,0.217 µM (active),–,–,0.214 µM (active)
C[C@@H]1C[C@@H]([C@H](O)CC2CC(=O)NC(=O)C2)C(=O)[C@@H](C)C1,–,–,–,–,inactive,–,–,–,–,–,7.51 µM (active),50 µM (active),15.6 µM (active),48.9 µM (active),–,50 µM (active),12 µM (active),39.6 µM (active),31.1 µM (active),80.6 µM (active)
O=C(O)C(Cl)(Cl)Cl,inactive,inactive,inactive,inactive,inactive,inactive,inactive,inactive,inactive,inactive,–,–,–,–,–,–,–,9.92 µM (active),–,–

Compound,outcome [1],outcome [2],outcome [3],outcome [4],outcome [5],"outcome (TIMP1, TIMP1 (gene 7076))",outcome [6],outcome [7],outcome [8],outcome [9],AC50 [7],AC50 [1],AC50 [2],AC50 [3],AC50 [5],"AC50 (TIMP1, TIMP1 (gene 7076))",AC50 [8],AC50 [9],AC50 [4],AC50 [6]
O=C(O)C(F)(F)C(F)(F)C(F)(F)C(F)(F)C(F)(F)C(F)(F)F,inactive,inactive,inactive,inactive,inactive,inactive,inactive,inactive,inactive,inactive,–,–,–,–,–,–,–,–,–,–
CCC(C)(C)c1ccc(O)c(C(C)(C)CC)c1,inactive,inactive,inactive,inactive,inactive,inactive,inactive,inactive,inactive,inactive,–,–,–,–,–,–,–,–,–,–
O=C(Nc1ccc2[nH]ccc2c1)c1cc2cc(F)ccc2n1Cc1cccc(F)c1,inactive,inactive,–,–,inactive,–,inactive,–,–,–,28.3 µM (active),–,–,31.8 µM (active),–,81.9 µM (active),12.4 µM (active),30.2 µM (active),29.3 µM (active),–
O=[N+]([O-])c1ccc(O)c([N+](=O)[O-])c1,–,–,–,inactive,inactive,–,–,–,–,–,9.32 µM (active),13 µM (active),12.8 µM (active),17.7 µM (active),–,12.6 µM (active),13.2 µM (active),20.2 µM (active),–,4.42 µM (active)
Cc1ccccc1N,inactive,inactive,inactive,inactive,inactive,inactive,inactive,inactive,inactive,inactive,–,–,–,–,–,–,–,–,–,–
Oc1cccc2cccnc12,inactive,inactive,inactive,inactive,inactive,inactive,inactive,inactive,inactive,inactive,–,–,–,–,–,–,–,–,–,–
O=C(O)C(F)(F)C(F)(F)C(F)(F)C(F)(F)C(F)(F)C(F)(F)C(F)(F)C(F)(F)C(F)(F)C(F)(F)F,inactive,inactive,–,inactive,inactive,inactive,inactive,inactive,inactive,–,–,–,–,47.8 µM (active),–,–,–,–,–,–
ClC1(Cl)C2(Cl)C3(Cl)C4(Cl)C(Cl)(Cl)C5(Cl)C3(Cl)C1(Cl)C5(Cl)C24Cl (stereo not given),inactive,inactive,inactive,inactive,inactive,inactive,inactive,inactive,inactive,inactive,–,–,–,–,–,–,–,–,–,–
C[C@]12CCC(=O)C[C@@H]1CC[C@@H]1[C@@H]2CC[C@]2(C)[C@@H](O)CC[C@@H]12,inactive,inactive,inactive,inactive,inactive,inactive,inactive,inactive,inactive,inactive,–,–,–,–,–,–,–,–,–,–
C=C(C)C(=O)[O][Sn]([CH2]CCC)([CH2]CCC)[CH2]CCC,–,inactive,–,–,–,inactive,inactive,–,inactive,–,0.381 µM (active),94.1 µM (active),–,76.9 µM (active),2.44 µM (active),–,–,2.63 µM (active),2.42 µM (active),–
CC(C)(c1ccccc1)c1ccc(O)c(C(C)(C)c2ccccc2)c1,inactive,inactive,–,inactive,inactive,inactive,inactive,–,inactive,inactive,12.7 µM (active),–,–,86.3 µM (active),–,–,–,–,–,–
NC(=O)O,inactive,inactive,inactive,inactive,inactive,inactive,inactive,inactive,inactive,inactive,–,–,–,–,–,–,–,–,–,–
C=CC(=O)OCCCCCC(C)C,inactive,inactive,inactive,inactive,inactive,inactive,inactive,inactive,inactive,inactive,–,–,–,–,–,–,–,–,–,–
CCC(=O)C(CC(C)N(C)C)(c1ccccc1)c1ccccc1 (stereo not given),inactive,inactive,inactive,inactive,inactive,inactive,inactive,–,inactive,inactive,17.8 µM (active),–,–,–,–,–,–,–,–,–
ClCC(Cl)CCl,inactive,inactive,inactive,inactive,inactive,inactive,inactive,inactive,inactive,inactive,–,–,–,–,–,–,–,–,–,–
